Screening results as filed in PubChem.
p53null 39C tox = selectivity test: cytotoxicity in p53 null cells, nonpermissive temperature | H1299 p53-null (neo) cells, 39C, ATPlite viability, 24 h | Potency, µM (titrated, usually from 46.1 µM), for the others: at the top dose activity, negative = cell killing, actives largely listed as cytotoxic | hit rate 0.97% among 55,000 | AID 904;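 also: potency is read from the fitted curve at half-maximal effect; 0% = DMSO only and -100% = full killing by 100 µM tamoxifen; nearly all actives have a fitted effect of over 50% in size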
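Concentration-response (up to 46 uM) was run for 24 h at the nonpermissive 39C on H1299-p53A138V or H1299-neo cells. ATP content was measured with ATPlite luminescence. AC50 values were Hill-modeled after normalizing between DMSO and 100 uM tamoxifen killing.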
GALC G270D act = galactocerebrosidase G270D activity enhancement, cell-based. P54803. hit rate 0.1% among 45,000. 145M-Twi-hGALC-G270D cells (Twitcher mouse brain line with human GALC G270D), HMU-beta-Gal fluorescence, 48 h. AID 1159614. Potency, µM (highest dose often 57.5 µM), hits mostly activators; also: potency is read from the fitted curve at half-maximal effect; 0% is about no effect; nearly all actives have a fitted effect of over 65% in size
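Live 145M-Twi cells (Twitcher mouse brain-derived, GALC-null) stably expressing human GALC-G270D, with a wild-type GALC line, were compound-treated. Residual GALC activity was then read as fluorescence from 0.1 mM final HMU-β-gal at pH 5.2; higher signal means activation.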
GPR32 ag = agonists of human resolvin D1 receptor DRV1 (GPR32) | O75388 | hit rate 2.5% among 48,000 | CHO-K1 GPR32 beta-arrestin PathHunter luminescence, 90 min; zero percent set by DMSO-only wells | activation, % at 76.9 µM;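 active = activation of at least 60% and not above a set upper limit, about 1 call in 100 departs from these limits; inconclusive = activation of 40% to 60%, or above that upper limit; inactive = activation under 40%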; also: 0% is about no effect
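PathHunter enzyme-fragment complementation, CHO-K1 GPR32 stable line; 2,500 cells/well, overnight attach; cpd 90 min 37 °C 5% CO2; detection reagent 1 h RT; chemiluminescence. DMSO = EC0.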
p53null 32C kill = kills p53 null cells at the permissive temperature. hit rate 0.62% among 55,000. H1299-neo p53 null cells, ATP luminescence, 24 h, 32C. Potency, µM (series often up to 46.1 µM), for the others: top-dose activity change, negative = cytotoxicity, usual class: cytotoxic. AID 903;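 also: potency is read from the fitted curve at half-maximal effect; 0% = DMSO only and -100% = full killing by 100 µM tamoxifen; nearly all actives have a fitted effect of over 55% in size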
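Luminescent ATP readout gave cell viability of p53-null H1299-neo cells after a 24 h compound exposure at the permissive 32C. Titrations ran up to 46 uM, and AC50s were fitted with the standard Hill equation.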
OvCa metastasis = ovarian cancer metastasis inhibition, 3D TME model | SKOV3ip1-GFP adhesion/invasion on 3D omental model, fluorescence | Potency, µM (titrated, usually from 45.8 µM), for inactives: at the highest dose activity change, negative = inhibition, actives largely listed as inhibitors | hit rate 0.1% among 46,000;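 also: potency is read from the fitted curve at half-maximal effect; plate controls were DMSO wells for no effect and tomatine positive control wells for full effect; nearly all actives have a fitted effect of over 65% in size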
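Primary human omental fibroblast/mesothelial 3D culture pre-formed 48 h. SKOV3ip1-GFP cells added with compounds (0.36-46 umol/L), incubated 2 h RT/16 h 37 C, fixed; GFP cells quantified at 488/509 nm.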
NTMT1 inhibitor = inhibitors of human N-terminal methyltransferase NTMT1; Q9BV86; NTMT1 MTase-Glo SAH luminescence, purified enzyme; Potency, µM (series often up to 114 µM), inactives show at the top dose activity change, negative = inhibition, most hits filed as inhibitors; hit rate 2.5% among 59,000; AID 1645870;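 also: potency is read from the fitted curve at half-maximal effect; plate controls were DMSO vehicle for no effect and no enzyme for full effect; nearly all actives have a fitted effect of over 65% in size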
Sfp qHTS opt = inhibits purified B. subtilis Sfp PPTase. shares compounds with NTMT1 inhibitor. purified Sfp PPTase enzyme activity, qHTS. hit rate 78% among 230. AID 540350. Potency, µM (doses to about 114 µM), for inactives: at the highest dose activity change, negative = inhibition, usual class: inhibitors
Bsub HM489 growth = Sfp PPTase inhibitors: growth inhibition of B. subtilis HM489; B. subtilis HM489 (acpS-) growth, BacTiter-Glo, 5 h; shares compounds with NTMT1 inhibitor; hit rate 50% among 220; Potency, µM (highest dose often 114 µM), for the others: top-dose activity change, negative = inhibition, hits mostly inhibitors
Sfp PPTase gel = inhibits B. subtilis Sfp PPTase in gel assay; hit rate 54% among 220; Potency, µM (top dose mostly 250 µM), without a hit: at the highest dose activity change, negative = inhibition, hits mostly inhibitors; shares compounds with NTMT1 inhibitor; purified Sfp PPTase, gel-based product detection
Sfp SAR2 = Sfp phosphopantetheinyl transferase inhibition, SAR round 2. shares compounds with NTMT1 inhibitor. purified Sfp enzyme, PPTase activity, qHTS. Potency, µM (doses to about 57.1 µM), for inactives: top-dose activity change, negative = inhibition, hits mostly inhibitors. hit rate 87% among 230. AID 602370
USP2a K63 = confirmation of human USP2a inhibitors with K63 diubiquitin substrate; shares compounds with NTMT1 inhibitor; hit rate 80% among 30; Potency, µM (series often up to 57.5 µM), for inactives: top-dose activity change, negative = inhibition, most hits filed as inhibitors; AID 652172; USP2 cleavage of DiUb K63-3IQF, fluorescence kinetic
Casp6 inh = caspase-6 inhibition, USP2a inhibitor counterscreen; shares compounds with NTMT1 inhibitor; Caspase 6 enzyme, Caspase-Glo 6 luminescence; activity change, negative = inhibition, % at 46.1 µM; 30 tested, under 10 active
HSD17B4 counter = counter-screen for HPGD inhibitors: human HSD17B4 inhibition | shares compounds with NTMT1 inhibitor | purified HSD17B4, estradiol/NAD+, NADH fluorescence | Potency, µM (series often up to 57.1 µM), inactives show at the highest dose activity change, negative = inhibition, hits mostly inhibitors | hit rate 10% among 230 | AID 743187
Target sequence (P51659 whole entry, looked up): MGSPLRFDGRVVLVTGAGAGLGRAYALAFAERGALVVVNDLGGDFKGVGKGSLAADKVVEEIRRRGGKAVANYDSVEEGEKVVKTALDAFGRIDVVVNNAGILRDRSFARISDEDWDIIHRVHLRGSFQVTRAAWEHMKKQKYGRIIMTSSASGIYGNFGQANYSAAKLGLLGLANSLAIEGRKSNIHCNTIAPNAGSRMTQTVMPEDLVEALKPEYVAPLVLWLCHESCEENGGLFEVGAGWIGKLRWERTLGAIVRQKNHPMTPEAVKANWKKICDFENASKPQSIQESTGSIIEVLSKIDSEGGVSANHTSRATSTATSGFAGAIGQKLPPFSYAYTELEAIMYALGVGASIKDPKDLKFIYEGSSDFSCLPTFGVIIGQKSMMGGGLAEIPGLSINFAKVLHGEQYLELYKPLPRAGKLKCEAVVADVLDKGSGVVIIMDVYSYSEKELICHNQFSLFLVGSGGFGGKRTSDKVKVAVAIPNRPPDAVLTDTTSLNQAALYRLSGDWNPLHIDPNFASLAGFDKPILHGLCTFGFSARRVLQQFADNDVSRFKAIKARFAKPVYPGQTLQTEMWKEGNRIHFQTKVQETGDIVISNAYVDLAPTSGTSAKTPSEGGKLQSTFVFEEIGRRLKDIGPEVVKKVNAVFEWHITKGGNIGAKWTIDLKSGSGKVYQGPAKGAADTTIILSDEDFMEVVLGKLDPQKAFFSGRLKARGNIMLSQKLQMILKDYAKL
ALDH1A1 counter = counter-screen for HPGD inhibitors: human ALDH1A1 inhibition | Potency, µM (top dose mostly 57.1 µM), for inactives: at the top dose activity change, negative = inhibition, most hits filed as inhibitors | AID 743195 | shares compounds with NTMT1 inhibitor | recombinant ALDH1A1, NADH fluorescence, propionaldehyde/NAD+ | hit rate 93% among 230
The depositor's hits bear a star; i = inactive; u = inconclusive; x = no result given; [ ] = another dose, or the depositor's remark. Rows were chosen to be rich in hits. Some 4% of all compounds tested hit in one or more screens of this group. Unless noted, calls follow the shape of the dose curve; as a rule, active = well fitted curve in the direction sought with a large enough effect; inconclusive = small, poorly fitted or top-dose-only effect, or another doubt; inactive = no such curve, though single readings can be large; an effect the other way counts as inactive or inconclusive.

SMILES | p53null 39C tox | GALC G270D act | GPR32 ag | p53null 32C kill | OvCa metastasis | NTMT1 inhibitor | Sfp qHTS opt | Bsub HM489 growth | Sfp PPTase gel | Sfp SAR2 | HSD17B4 counter | ALDH1A1 counter | others
Cc1cc(C)nc(NC(=S)N2CCN(c3ncnc4sccc34)CC2)c1 | x | x | x | x | x | -21%[57.5 µM] | 5.9µM* | u | 40µM* | 1.8µM* | -24% | 9.6µM*
Cc1nc2ccc(CN(C)c3ccc(C(=O)NC(CCC(=O)O)C(=O)O)s3)cc2c(=O)[nH]1 (stereo unspecified) | x | x | x | x | x | 4%[57.5 µM] | x | x | x | x | x | x
Cc1cc(C)nc(NC(=S)N2CCN(c3cc(Cl)c(Cl)c(Cl)c3)CC2)c1 | x | x | x | x | x | u | 1.5µM* | 8% | 10µM* | 0.36µM* | -8% | 6.1µM*
Cc1cc(C)nc(NC(=S)N2CCN(c3ccsc3)CC2)c1 | x | x | x | x | x | x | 5.9µM* | u | -77% | 8.1µM* | u | 22µM*
CC(C)=CCC[C@](C)(O)[C@H]1CC[C@]2(C)[C@@H]1[C@H](O)CC1[C@@]3(C)CC[C@H](O)C(C)(C)C3[C@@H](O[C@@H]3O[C@H](CO)[C@@H](O)[C@H](O)[C@H]3O[C@@H]3OC[C@@H](O)[C@H](O)[C@H]3O)C[C@]12C (stereo partly specified) | x | x | x | x | x | 12%[12.6 µM] | x | x | x | x | x | x
O=C1CCCC2=C1C(c1[nH]ncc1Cl)N=C(Nc1nc3c(Br)cccc3o1)N2 (stereo unspecified) | x | x | x | x | x | 0%[57.5 µM] | x | x | x | x | x | x
CCC(C)(OC(C)=O)C(=O)O[C@H]1[C@H](OC(C)=O)[C@]2(CO)[C@H](O)[C@H](O)[C@]3(C)C(=CCC4[C@@]5(C)CC[C@H](O[C@@H]6O[C@H](C(=O)O)[C@@H](O)[C@H](O[C@@H]7OC[C@H](O)[C@H](O[C@@H]8OC[C@H](O)[C@H](O)[C@H]8O)[C@H]7O)[C@H]6O[C@@H]6O[C@H](CO)[C@@H](O)[C@H](O)[C@H]6O)C(C)(C)C5CC[C@]43C)[C@@H]2CC1(C)C (stereo partly specified) | x | x | x | x | x | -6%[6.45 µM] | x | x | x | x | x | x
Cc1c(C(=O)Nc2ccc(Oc3ccnc4[nH]cc(-c5ccccc5)c34)c(F)c2)c(=O)n(-c2ccc(F)cc2)n1C | x | x | x | x | x | 9% | x | x | x | x | x | x
Cc1cc(C)c(NS(=O)(=O)c2ccc(-c3coc(C)n3)cc2)c(C)c1 | 4% | i | 12 | 0% | -5% | 10% | x | x | x | x | x | x
Cc1ccc(-c2cc(C(=O)Nc3ccc(S(N)(=O)=O)cc3)c3cccc(C)c3n2)cc1C | x | x | x | x | x | x | x | x | x | x | x | x | USP2a K63=11µM*;Casp6 inh=u
